In the supplement of paper PMC6522484:
± gives the standard deviation of the averaged measurements.

How the values were obtained:
DLD1 [1] = test: cell viability (CellTiter-Glo) relative to plate median (fraction of plate median); higher = more viable cells; conditions: 5 µM; treatment time 24 h; reporter: 7TFP
Summary of the method: (§1)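 Stable lentiviral TCF/Wnt firefly luciferase reporters (7TFP or TCF4/Wnt) were present in the colorectal cancer cell lines used. These cells received library compounds at a final 5 µM for 24 h, and parallel plates were read for firefly luciferase or CellTiterGlo luminescence. Each well was normalised to the plate median, and the value reported is the mean of two independent replicates.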

HCT116 = test: as above; conditions: 5 µM; treatment time 24 h; reporter: TCF4/Wnt
Summary of the method: as §1

SW480 [2] = test: as above; conditions: 5 µM; treatment time 24 h; reporter: 7TFP
Summary of the method: as §1

DLD1 [3] = test: TCF/Wnt firefly luciferase reporter signal relative to plate median (fraction of plate median); higher = higher Wnt reporter signal; conditions: 5 µM; treatment time 24 h; reporter: 7TFP
Summary of the method: as §1

SW480 [4] = test: as above; conditions: 5 µM; treatment time 24 h; reporter: 7TFP
Summary of the method: as §1

Row | SMILES | cell viability (DLD1 [1]) | cell viability (HCT116) | cell viability (SW480 [2]) | TCF/Wnt firefly luciferase reporter signal (DLD1 [3]) | TCF/Wnt firefly luciferase reporter signal (SW480 [4])
1 | CC[C@@H](C(=O)[C@@H](C)[C@@H](O)[C@H](C)[C@@H]1O[C@@H]([C@@H](CC)C(=O)O)CC[C@@H]1C)[C@H]1O[C@]2(C=C[C@@H](O)[C@]3(CC[C@@](C)([C@H]4CC[C@](O)(CC)[C@H](C)O4)O3)O2)[C@H](C)C[C@@H]1C | 0.948 ± 0.14 | 0.978 ± 0.073 | 1.07 ± 0.05 | 0.783 ± 0.11 | 0.897 ± 0.089
2 | NC(=O)c1ccc(N)nc1 | 1.1 ± 0.13 | 1.1 | 1.01 ± 0.16 | 1.01 ± 0.067 | 0.91 ± 0.037
3 | C/C=C(\C)C(=O)O[C@H]1C[C@@H](OC(C)=O)[C@@]2(C(=O)OC)CO[C@H]3[C@@H](O)[C@@](C)([C@]45O[C@@]4(C)[C@H]4C[C@@H]5O[C@@H]5OC=C[C@@]54O)[C@H]4[C@]1(CO[C@]4(O)C(=O)OC)[C@@H]32 | 0.998 ± 0.017 | 0.999 ± 0.087 | 0.959 ± 0.051 | 0.973 ± 0.052 | 0.962 ± 0.04
4 | CN1[C@@H]2CC[C@H]1C[C@@H](OC(=O)C(CO)c1ccccc1)C2 (stereo not given in full) | 0.911 ± 0.12 | 1.01 ± 0.033 | 0.994 ± 0.08 | 0.938 ± 0.21 | 0.938 ± 0.038
5 | O[C@@H]1C[C@H]2CCC[C@@H](C1)N2Cc1ccccc1 | 0.9315 ± 0.0035 | 0.996 ± 0.048 | 0.949 ± 0.037 | 1.1 ± 0.042 | 0.893 ± 0.013
6 | O=c1cccc2n1C[C@@H]1CNC[C@H]2C1 | 0.978 ± 0.045 | 0.981 ± 0.015 | 1.005 ± 0.0071 | 0.84 ± 0.15 | 0.907 ± 0.044
7 | O=P1(N(CCCl)CCCl)NCCCO1 (stereo not given) | 1.03 ± 0.035 | 0.955 ± 0.015 | 0.959 ± 0.051 | 1.1 ± 0.18 | 0.92 ± 0.014
8 | c1ccc2c(c1)[nH]c1cnccc12 | 0.956 ± 0.041 | 1.01 ± 0.021 | 0.9715 ± 0.005 | 0.892 ± 0.19 | 0.879 ± 0.065
9 | CC1=C2[C@H]3OC(=O)[C@@H](C)[C@@H]3CC[C@@]2(C)C=CC1=O | 1.08 ± 0.15 | 1.06 ± 0.078 | 1.03 ± 0.043 | 0.968 ± 0.026 | 1.06 ± 0.12
10 | C/C=C/c1ccc2c(c1)OCO2 | 0.951 ± 0.13 | 0.998 ± 0.059 | 0.986 ± 0.049 | 1.04 ± 0.17 | 1.05 ± 0.1
11 | C=C(C)c1cc2cc(C(C)=O)c(O)cc2o1 | 1.14 ± 0.13 | 1.06 ± 0.071 | 1.07 ± 0.057 | 1.21 ± 0.29 | 1.12 ± 0.085
12 | CC[N+]1(C)CCCC(OC(=O)C(O)(c2ccccc2)c2ccccc2)C1 (stereo not given) | 0.945 ± 0.0014 | 0.949 ± 0.087 | 0.933 ± 0.091 | 0.857 ± 0.0071 | 0.958 ± 0.06
13 | CC1CC(Cl)CCC1C(=O)OC(C)(C)C (stereo not given) | 0.973 ± 0.052 | 1.045 ± 0.0071 | 0.956 ± 0.025 | 0.976 ± 0.034 | 0.989 ± 0.03
14 | CCC1(CC)C(=O)C=CNC1=O | 0.965 ± 0.016 | 0.923 ± 0.025 | 0.926 ± 0.013 | 1.02 ± 0.09 | 1.07 ± 0.021
15 | COc1ccc(O)c2c(=O)c3c(OC)cc4c(c3oc12)C1C=COC1O4 (stereo not given) | 1.06 ± 0.057 | 1.03 ± 0.057 | 1.02 ± 0.028 | 1.01 ± 0.11 | 0.999 ± 0.044
16 | Oc1cccc2cccnc12 | 0.9665 ± 0.0035 | 0.967 ± 0.075 | 1.1 ± 0.028 | 1.03 ± 0.09 | 0.793 ± 0.037
17 | Nc1ccncc1 | 1.025 ± 0.0071 | 1.07 ± 0.028 | 1 ± 0.1 | 1.03 ± 0.054 | 1.13 ± 0.071
18 | COc1cc([C@@H]2c3cc4c(cc3[C@@H](O)[C@H]3COC(=O)[C@H]23)OCO4)cc(OC)c1O | 0.952 ± 0.082 | 0.613 ± 0.12 | 1.06 ± 0.021 | 0.785 ± 0.17 | 0.742 ± 0.084
19 | CSc1nc(NC(C)C)nc(NC(C)C)n1 | 0.9725 ± 0.0035 | 0.92 ± 0.11 | 1 ± 0.014 | 1.06 | 1.07 ± 0.014
20 | CC(=O)O[C@@H]1[C@H]2CC[C@H]3[C@@](C)(O)[C@@H]4C[C@H](O)C(C)(C)[C@@]4(O)[C@H](O)C[C@@]13C[C@@]2(C)O | 1.04 ± 0.014 | 1.105 ± 0.0071 | 1.09 ± 0.064 | 1.04 ± 0.014 | 0.984 ± 0.19
21 | CC1(C)C2CC(=O)[C@]3(C)C(CC[C@@]4(C)[C@H](c5ccoc5)OC(=O)[C@H]5O[C@]543)[C@@]2(C)C(=O)C[C@H]1O (stereo not given in full) | 1.015 ± 0.0071 | 0.988 ± 0.018 | 1.01 ± 0.071 | 0.918 ± 0.037 | 0.965 ± 0.079
22 | CC(C)Nc1nc(Cl)nc(NC(C)C)n1 | 1.02 ± 0.049 | 0.952 ± 0.0014 | 0.949 ± 0.025 | 0.973 ± 0.038 | 0.944 ± 0.018
23 | N=C(NCCC[C@H](N)C(=O)O)N[N+](=O)[O-] | 0.944 ± 0.14 | 0.966 ± 0.047 | 0.9515 ± 0.0064 | 1.07 ± 0.05 | 0.947 ± 0.09
24 | CC1(C)C2CC(=O)[C@]3(C)C(CC[C@@]4(C)[C@H](c5ccoc5)OC(=O)C5OC543)[C@@]2(C)[C@@H](O)C[C@H]1O (stereo not given in full) | 0.996 ± 0.048 | 1.04 ± 0.057 | 0.995 ± 0.05 | 1.01 ± 0.098 | 1.02 ± 0.054
25 | C[C@]12C=CC(=O)C=C1CC[C@@H]1[C@@H]2CC[C@]2(C)C(=O)CC[C@@H]12 | 1.07 ± 0.11 | 1.09 ± 0.035 | 1.11 ± 0.078 | 1.08 ± 0.19 | 1.025 ± 0.0071
26 | COc1ccc(C[C@H]2NC[C@H](O)[C@H]2OC(C)=O)cc1 | 0.831 ± 0.052 | 0.513 ± 0.065 | 1.06 ± 0.042 | 0.248 ± 0.011 | 0.357 ± 0.036
27 | C[C@H]1C(=O)O[C@@H]2CCN3CC=C(COC(=O)[C@](C)(O)[C@]1(C)O)[C@H]23 | 1 ± 0.023 | 1.04 ± 0.09 | 1.015 ± 0.0071 | 0.919 ± 0.035 | 0.998 ± 0.06
28 | Cc1nccc2c1[nH]c1cc(O)ccc12 | 0.984 ± 0.0099 | 0.978 ± 0.06 | 1.01 ± 0.018 | 1.01 ± 0.03 | 0.978 ± 0.046
29 | CNc1ccc(C(=O)CC(O)CCC(C)C2OC(=O)CC(O)CC(=O)CC(O)CC(O)CC(O)CC(O)CC3(O)CC(O)C(C(=O)OC)C(CC(O[C@@H]4O[C@H](C)[C@@H](O)[C@H](N)[C@@H]4O)/C=C/C=C/C=C/C=C/C=C/C=C/C=C/C2C)O3)cc1.COC(=O)C1C(O)CC2(O)CC(O)CC(O)CC(O)CC(O)CC(=O)CC(O)CC(=O)OC(C(C)CCC(O)CC(=O)c3ccc(N)cc3)C(C)/C=C/C=C/C=C/C=C/C=C/C=C/C=C/C(O[C@@H]3O[C@H](C)[C@@H](O)[C@H](N)[C@@H]3O)CC1O2 (stereo not given in full) | 0.932 ± 0.096 | 0.959 ± 0.011 | 0.962 ± 0.0085 | 0.85 ± 0.088 | 0.908 ± 0.023
